biological target: POU1 (OCT1 POU domain) (human, UniProt P14859 260-458); experiment: EMSA-SELEX-seq; no BOB1; 20 mM Tris-HCl pH 7.6, 140 mM NaCl, 10% glycerol, 0.5 mM EDTA, 0.05% Triton X-100, 0.1 mg/mL BSA, 0.1 mg/mL poly(dI-dC), 5 mM DTT, room temperature, 20 min; high values mean tight binding; conditions: protein: recombinant; dsDNA, one strand shown
Method in brief: (§1)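 In this selection, tagged POU-domain proteins from E. coli BL21, purified under denaturing conditions and renatured, were bound to a PCR-amplified double-stranded random 35-nt library with or without coactivator protein. Reactions held 30 ng protein, 300 ng library and, where used, 28 ng coactivator protein in 20 μL Tris–HCl pH 7.6 binding buffer for 20 min at RT. Complex bands were cut from native 6% PAGE, eluted and PCR-amplified over four rounds, then Illumina-sequenced, and binding preference is the percentage of sequenced 8-mers matching a motif pattern.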

POU1 (OCT1 POU domain), sequence (P14859 260-458): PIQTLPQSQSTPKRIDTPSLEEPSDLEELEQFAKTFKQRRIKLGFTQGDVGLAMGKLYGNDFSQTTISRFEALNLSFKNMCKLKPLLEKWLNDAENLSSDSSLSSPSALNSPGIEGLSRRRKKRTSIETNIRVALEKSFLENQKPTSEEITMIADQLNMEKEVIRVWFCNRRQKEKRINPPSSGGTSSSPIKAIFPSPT

Sequence	binding signal
AAGGGAAG	0.05 % of ANNNNAAN 8-mers
ACGGCAAC	0.0141 % of ANNNNAAN 8-mers
ACGCTAAA	0.0305 % of ANNNNAAN 8-mers
ACTGGAAC	0.0168 % of ANNNNAAN 8-mers
AAGTAAAG	0.0545 % of ANNNNAAN 8-mers
AGTAAAAG	0.061 % of ANNNNAAN 8-mers
ATCGCAAC	0.0126 % of ANNNNAAN 8-mers
AAAAAAAT	0.13 % of ANNNNAAN 8-mers
ATGGTAAG	0.0984 % of ANNNNAAN 8-mers
AGGCGAAA	0.0389 % of ANNNNAAN 8-mers
ACAAAAAC	0.0488 % of ANNNNAAN 8-mers
AGGTTAAT	0.174 % of ANNNNAAN 8-mers
AAAATAAT	0.178 % of ANNNNAAN 8-mers
ATAAAAAC	0.066 % of ANNNNAAN 8-mers
AACAGAAC	0.0183 % of ANNNNAAN 8-mers
ATACAAAG	0.0984 % of ANNNNAAN 8-mers
AAGGTAAT	0.122 % of ANNNNAAN 8-mers
ATACGAAG	0.0481 % of ANNNNAAN 8-mers
ACCATAAC	0.032 % of ANNNNAAN 8-mers
AATGTAAC	0.0591 % of ANNNNAAN 8-mers

Sequence	binding signal
AGCCTAAT	0.0503 % of ANNNNAAN 8-mers
ATGTAAAG	0.489 % of ANNNNAAN 8-mers
AAAACAAA	0.158 % of ANNNNAAN 8-mers
AGTGCAAC	0.0118 % of ANNNNAAN 8-mers
AGACTAAG	0.0278 % of ANNNNAAN 8-mers
ATCTCAAG	0.0313 % of ANNNNAAN 8-mers
ACAGCAAG	0.0156 % of ANNNNAAN 8-mers
ACAAAAAA	0.0656 % of ANNNNAAN 8-mers
ACTTAAAA	0.0587 % of ANNNNAAN 8-mers
ATTCAAAT	1.58 % of ANNNNAAN 8-mers
ATAATAAG	0.182 % of ANNNNAAN 8-mers
ATTGTAAG	0.0507 % of ANNNNAAN 8-mers
AGTCGAAA	0.0431 % of ANNNNAAN 8-mers
ATGAAAAG	0.135 % of ANNNNAAN 8-mers
ATTTTAAG	0.108 % of ANNNNAAN 8-mers
ACCCAAAG	0.0198 % of ANNNNAAN 8-mers
ATGCAAAA	1.5 % of ANNNNAAN 8-mers
AACTGAAT	0.0885 % of ANNNNAAN 8-mers
AAAGAAAT	0.145 % of ANNNNAAN 8-mers

biological target: T1, POU2 (OCT2 POU domain) (human, UniProt P09086 175-386); experiment: as above; conditions: protein: recombinant; dsDNA, one strand shown
T1 sequence: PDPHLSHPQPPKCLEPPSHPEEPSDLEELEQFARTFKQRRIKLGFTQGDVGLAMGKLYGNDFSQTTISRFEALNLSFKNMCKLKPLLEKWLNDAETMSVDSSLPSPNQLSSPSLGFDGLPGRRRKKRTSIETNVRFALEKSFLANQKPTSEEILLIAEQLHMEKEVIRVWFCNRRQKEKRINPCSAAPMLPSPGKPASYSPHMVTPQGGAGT
Method in brief: as §1

Sequence	binding signal
AAGGGAAG	0.0541 % of ANNNNAAN 8-mers
ACGGCAAC	0.0109 % of ANNNNAAN 8-mers
ACGCTAAA	0.0391 % of ANNNNAAN 8-mers
ACTGGAAC	0.0207 % of ANNNNAAN 8-mers
AAGTAAAG	0.0541 % of ANNNNAAN 8-mers
AGTAAAAG	0.0662 % of ANNNNAAN 8-mers
ATCGCAAC	0.0173 % of ANNNNAAN 8-mers
AAAAAAAT	0.12 % of ANNNNAAN 8-mers
ATGGTAAG	0.127 % of ANNNNAAN 8-mers
AGGCGAAA	0.0357 % of ANNNNAAN 8-mers
ACAAAAAC	0.0397 % of ANNNNAAN 8-mers
AGGTTAAT	0.216 % of ANNNNAAN 8-mers
AAAATAAT	0.212 % of ANNNNAAN 8-mers
ATAAAAAC	0.0633 % of ANNNNAAN 8-mers
AACAGAAC	0.0242 % of ANNNNAAN 8-mers
ATACAAAG	0.0938 % of ANNNNAAN 8-mers
AAGGTAAT	0.163 % of ANNNNAAN 8-mers
ATACGAAG	0.0552 % of ANNNNAAN 8-mers
ACCATAAC	0.0213 % of ANNNNAAN 8-mers
AATGTAAC	0.0639 % of ANNNNAAN 8-mers

Sequence	binding signal
AGCCTAAT	0.0811 % of ANNNNAAN 8-mers
ATGTAAAG	0.393 % of ANNNNAAN 8-mers
AAAACAAA	0.119 % of ANNNNAAN 8-mers
AGTGCAAC	0.0219 % of ANNNNAAN 8-mers
AGACTAAG	0.0328 % of ANNNNAAN 8-mers
ATCTCAAG	0.0368 % of ANNNNAAN 8-mers
ACAGCAAG	0.0155 % of ANNNNAAN 8-mers
ACAAAAAA	0.0621 % of ANNNNAAN 8-mers
ACTTAAAA	0.0524 % of ANNNNAAN 8-mers
ATTCAAAT	1.29 % of ANNNNAAN 8-mers
ATAATAAG	0.258 % of ANNNNAAN 8-mers
ATTGTAAG	0.0685 % of ANNNNAAN 8-mers
AGTCGAAA	0.0414 % of ANNNNAAN 8-mers
ATGAAAAG	0.106 % of ANNNNAAN 8-mers
ATTTTAAG	0.131 % of ANNNNAAN 8-mers
ACCCAAAG	0.0184 % of ANNNNAAN 8-mers
ATGCAAAA	1.17 % of ANNNNAAN 8-mers
AACTGAAT	0.108 % of ANNNNAAN 8-mers
AAAGAAAT	0.112 % of ANNNNAAN 8-mers

— paper PMC10812921, “Transcriptional Coactivator BOB1 (OBF1, OCA-B) Modulates the Specificity of DNA Recognition by the POU-Domain Factors OCT1 and OCT2 in a Monomeric Configuration”
